Compound activity deposited in PubChem by several laboratories.
The list is not random: actives were taken first. Their share in the collection is about 32%.
PostGolgi ctrl: growth of the yeast control strain, post-Golgi counter-screen. efflux-deficient yeast background strain, growth absorbance A615, 16 h. inhibition, % at 10 µM. actives 5% (n = 98,000). AID 738
CYP2C9 activ: increases human cytochrome P450 2C9 activity | P11712 | recombinant CYP2C9, luciferin-H conversion, luminescence; active compounds read high; factor 1 = untreated enzyme, 0 = blocked | activation factor at 5 µM | actives 1.4% (n = 96,000);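 active = activation factor of 2 or more for CYP2C9 at a 5 µM dose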;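 note: 0 = sulfaphenazole-blocked wells and 1 = vehicle-only wells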
CYP2C19 inhib: inhibitors of human CYP2C19. inhibition, % at 5 µM. actives 21% (n = 96,000). CYP2C19 Supersomes, luciferin-H EGE luminescence, 30 min;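 active = CYP2C19 inhibition above a set limit at 5 µM in the primary screen, cut at about 50% in these data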;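 note: plate controls were negative control wells for no effect and 2.5 mM tranylcypromine positive control for full effect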
Target sequence (P33261 whole entry, looked up): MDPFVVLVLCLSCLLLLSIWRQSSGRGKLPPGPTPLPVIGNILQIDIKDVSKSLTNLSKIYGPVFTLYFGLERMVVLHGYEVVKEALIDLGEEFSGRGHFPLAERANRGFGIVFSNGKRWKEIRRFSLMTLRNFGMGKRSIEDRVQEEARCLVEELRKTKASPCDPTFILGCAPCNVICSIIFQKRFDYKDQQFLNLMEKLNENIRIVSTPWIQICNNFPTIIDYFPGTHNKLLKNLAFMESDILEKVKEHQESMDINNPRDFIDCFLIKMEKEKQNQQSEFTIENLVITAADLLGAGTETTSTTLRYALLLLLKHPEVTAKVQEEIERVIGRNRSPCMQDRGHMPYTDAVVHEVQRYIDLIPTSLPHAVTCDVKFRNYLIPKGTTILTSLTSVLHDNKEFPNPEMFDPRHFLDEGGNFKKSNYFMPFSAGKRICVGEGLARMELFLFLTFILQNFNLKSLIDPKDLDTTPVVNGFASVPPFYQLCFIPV
CYP2C9 inhib: inhibitors of human CYP2C9. P11712. actives 20% (n = 96,000). CYP2C9 Supersomes, luciferin-H conversion, luminescence. inhibition, % at 5 µM. AID 777;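 active = blocking of liver enzyme CYP2C9 beyond about 50% at 5 µM, limit read from the data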
PostGolgi yeast: growth inhibition of a yeast mutant, post-Golgi transport screen; inhibition, % at 10 µM; actives 0.9% (n = 98,000); post-Golgi transport phenotypic cell assay; AID 739;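 note: yeast cells grown in 1536-well plates; yeast grown about 18 h at 30C before absorbance read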
CYP2C19 activ: increases human CYP2C19 enzyme activity. P33261. recombinant CYP2C19, luciferin-H EGE luminescence; active compounds read high; 0 = fully inhibited enzyme, 1 = untreated enzyme. activation factor at 5 µM. 96,000 tested, under 10 active. AID 1025;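 active = activation factor of at least 2 at 5 µM in the primary screen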;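 note: 0 = wells with 2.5 mM tranylcypromine and 1 = vehicle-only wells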
An asterisk follows results filed as active; / = not tested or not shown. Cut-off read from the data, not from the text of the source, unless noted: active = inhibition above about 30%; inactive = the rest.

SMILES	PostGolgi ctrl	CYP2C9 activ	CYP2C19 inhib	CYP2C9 inhib	PostGolgi yeast	CYP2C19 activ
CSc1nc(=O)n2cccc(C)c2n1	-3.7	1	3.5	-3.4	16.7	1
CCOC(=O)N1CCC(N2Cc3cccc(C(=O)NCc4ccccn4)c3C2=O)CC1	4.9	0.1	73.9*	94.9*	2.8	0.3
O=C1OCC/C1=C\c1ccccc1O	-9.6	1.6	10.6	-55.6	12.3	0.9
N#CCC(CNc1ncc(C(F)(F)F)cc1Cl)OC(=O)c1cccc([N+](=O)[O-])c1 (stereo not given)	22.6	0.3	96.5*	68.2*	2.9	0
CC(=O)Nc1cc(S(=O)(=O)C(F)(F)F)ccc1Cl	9.7	1.3	16.5	-29.7	6.6	0.8
COC(=O)c1ccccc1NC(=O)CSCC(=O)Nc1ccc(F)cc1	7.9	0.6	58.6*	35.4	-8.6	0.4
COC(=O)CN(C(=S)Nc1ccccc1)C1CC(=O)N(c2ccc(OC)cc2)C1=O (stereo not given)	1.0	1	41.9	4.7	-2.6	0.6
Cc1csc2ncc(C(=O)NCc3ccc4c(c3)OCO4)c(=O)n12	/	0.9	36.0	12.4	/	0.6
Cc1ccc2c3c1C(=O)C(=O)N3C(C)(C)CC2C (stereo not given)	3.6	1	16.1	3.2	-2.9	0.8
Cn1nc(C(F)(F)F)c(C(=O)Nc2ccc(F)cc2F)c1Sc1cccc(C(F)(F)F)c1	14.2	0.4	87.4*	60.1*	18.3	0.1
O=C(Cc1csc(N2CCOCC2)n1)N/N=C/c1ccc(F)cc1	3.0	0.8	5.6	21.5	-0.2	0.9
COc1ccccc1CNC(=O)C(C)NS(=O)(=O)c1ccccc1 (stereo not given)	2.6	0.5	37.2	46.5	-2.2	0.6
c1cnc2c(SCc3ccc(-c4nnco4)cc3)cccc2c1	19.3	0.4	86.2*	61.8*	10.4	0.1
CCOC(=O)CN(C(=O)CN1CCC(n2nnc3cc(C)ccc32)CC1)c1ccccc1	26.4	0.4	18.0	55.1*	-1.0	0.8
CC1CC(C)(C)N(C(=O)CSc2ccc(-c3ccc(F)cc3)nn2)c2ccccc21 (stereo not given)	36.5*	0.4	49.4	57.9*	-23.2	0.5
CCN1CCN(C(c2cccs2)C(C)NS(=O)(=O)c2ccc(Br)cc2)CC1 (stereo not given)	9.5	0.9	95.4*	9.1	0.6	0
NC(=O)c1oc2ccccc2c1NC(=O)CN1CCCCC1	-1.6	1.4	-2.2	-37.6	-0.3	1
CCOC(=O)CNC(=O)CSc1nc2ncc(Br)cc2[nH]1	7.8	0.4	31.0	64.4*	0.8	0.7
O=C(COC(=O)c1ccc(S(=O)(=O)NCc2ccco2)cc1)NC1CCCCCC1	20.4	0.5	13.0	47.0	-2.1	0.9
O=c1c2c3c(sc2n(CCN2CCOCC2)c(=O)n1Cc1ccco1)CCCCC3	20.8	0.2	50.9*	77.1*	-1.1	0.5
CC1(C)CC(=O)C/C(=N/NC(=O)CCCOc2ccc(Cl)cc2Cl)C1	3.9	0.8	3.4	18.8	7.0	1
CCCCNC(=O)COC(=O)CCC(=O)c1ccc(F)cc1	6.3	0.6	49.1	39.5	-6.3	0.5
CCCS(=O)(=O)c1c(S(=O)(=O)CCC)c2c(N)cccn2c1C(=O)c1ccc(F)cc1	23.8	0.3	66.3*	68.3*	-4.5	0.3
CCCn1c(SCC(=O)c2ccc3c(c2)OCCO3)nnc1-c1ccco1	19.0	0.8	31.2	20.7	-6.7	0.7
Cc1cc(SCC(=O)N2CCC(c3noc4ccc(F)cc34)CC2)nc2ccccc12	34.0*	0.7	44.1	34.2	9.6	0.6
SMILES	PostGolgi ctrl	CYP2C9 activ	CYP2C19 inhib	CYP2C9 inhib	PostGolgi yeast	CYP2C19 activ
COc1ccccc1N1CCN(S(=O)(=O)c2ccccc2F)CC1	11.3	0.4	63.8*	64.1*	-7.0	0.4
CC1=Nc2ccc(C)cc2N(Cc2ccccc2)C(=O)C1	1.9	1.1	3.7	-6.6	2.2	1
O=C(COc1ccc(S(=O)(=O)N2CCCCC2)cc1)NC1CCCCC1	4.0	0.3	33.2	72.1*	-4.8	0.7
Cn1c(=O)c2ccccc2n(Cc2ccccc2F)c1=O	/	0.8	52.1*	23.8	/	0.5
O=C(COc1ccccc1)Nc1ccc(S(=O)(=O)N2CCCCCC2)cc1	16.5	0.8	14.9	15.1	1.1	0.9
Cc1cc(C)cc(CC2CC(=O)N(c3ccc(Cl)cn3)C2=O)c1 (stereo not given)	6.4	1.4	12.1	-39.8	-5.6	0.9
COc1cc(OC)c(C#N)c(S(=O)Cc2ccccc2)c1 (stereo not given)	36.1*	2.3*	98.7*	-129.2	13.4	0
Cc1ccc(CSc2nnc(-c3cccs3)n2C)cc1	14.4	/	/	/	-3.1	/
COc1ccccc1-c1nc(-c2cccc(C)c2)no1	5.6	1.2	49.0	-16.7	3.6	0.5
N#CC1=C(N)NC(SCc2ccc(F)cc2)=C(C#N)C12CCCCC2	67.7*	0	100.0*	100.0*	99.3*	0
O=S1(=O)c2ccccc2N=NN1Cc1ccc(Cl)cc1	7.9	0.3	83.3*	68.3*	-0.5	0.2
CCOC(=O)C1C(=O)CC(O)(c2ccccc2)CC1c1ccccc1 (stereo not given)	5.1	0.2	73.1*	82.0*	-2.9	0.3
Cc1ccc(S(=O)(=O)N2CCSC2)cc1C	8.7	2.3*	7.2	-130.6	20.5	0.9
COc1ccccc1N1CCN(S(=O)(=O)c2c(C)ccc3nsnc23)CC1	3.6	0.7	73.2*	34.4	2.0	0.3
COc1ccc(CCNc2oc(COc3ccc(Br)cc3)nc2C#N)cc1OC	11.5	0.5	33.8	51.1*	2.7	0.7
O=S(=O)(Nc1cc(Cl)ccn1)c1ccc(Cl)cc1	24.2	0.3	47.2	74.0*	-7.6	0.5
CCOC(=O)c1[nH]c2ccccc2c1CCCN1C(=O)c2ccccc2C1=O	16.8	0.1	78.7*	85.9*	3.8	0.2
Cc1ccc(S(=O)(=O)/N=c2\sccn2C)cc1	1.7	2.2*	21.1	-122.1	4.4	0.8
O=C(OCn1nnc2ccccc2c1=O)C1COc2ccccc2O1 (stereo not given)	2.3	1	6.8	-2.0	-3.0	0.9
O=C(Nc1ccccc1)c1ccc(NCCN2CCOCC2)c(S(=O)(=O)N2CCOCC2)c1	1.6	0.9	7.6	5.6	-0.5	0.9
O=C(NC(Cc1ccccc1)C(=O)O)/C(=C\c1ccc(F)cc1)NC(=O)c1ccccc1 (stereo not given)	2.2	0.9	-1.4	7.7	1.9	1
CCC(CC)C(=O)Nc1ccccc1NC(C)=O	-0.8	0.9	2.3	10.1	14.0	1
COc1cccc(NC(=O)CSC2=C(C#N)C(c3ccco3)C3=C(CCCC3=O)N2)c1 (stereo not given)	25.4	0.3	59.8*	66.0*	-5.7	0.4
CCO/C(C)=C1\N=C(c2ccc(Cl)cc2)OC1=O	2.1	1	-0.3	-0.5	4.1	1
COc1cc(OC)cc(C(=O)Nc2ncc3c(n2)CC(C)CC3=O)c1 (stereo not given)	/	1.1	1.8	-11.2	/	1
Cc1c(F)cccc1NC(=O)CCC(=O)O	-5.8	0.9	4.0	6.6	8.4	1
CCc1cccc(C)c1NC(=O)CSc1nnc(-c2cc3cc(Br)ccc3o2)n1CC	-2.7	0.4	11.6	56.2*	11.2	0.9
COCCn1c(C)cc(C(=O)COC(=O)CCN2C(=O)c3ccccc3C2=O)c1C	13.4	0.9	33.0	13.5	4.6	0.7
